# The supplement of paper PMC8387472
# Counter-ions that a name gives are not always drawn. ± gives the standard deviation of the averaged measurements.
# Tested on: mESC LDLR-Dup GFP reporter (SpCas9 MH-deletion repair)
# Assay: fraction of GFP+ cells relative to DMSO control (fold change); higher = more MH-deletion repair to in-frame LDLR (or more editing)
# Conditions: 2 µM; 7 days post-transfection
row,Structure (SMILES),fraction of GFP+ cells
1,Nc1[nH]cnc2ncnc1-2 [Adenine sulfate],1.1 ± 0.025
2,CO[C@H]1/C=C/O[C@@]2(C)Oc3c(C)c(O)c4c(O)c(c(/C=N/N5CCN(C)CC5)c(O)c4c3C2=O)NC(=O)/C(C)=C\C=C\[C@H](C)[C@H](O)[C@@H](C)[C@@H](O)[C@@H](C)[C@H](OC(C)=O)[C@@H]1C [Rifampin],2.38 ± 0.52
3,COc1cc2c(Nc3ccc(NC(=O)c4ccccc4)cc3)ncnc2cc1OCCCN1CCOCC1,0.59 ± 0.2
4,Oc1nc(-c2ccc(C(F)(F)F)cc2)nc2c1CSCC2,0.752 ± 0.014
5,CN1CCN(c2c(F)cc3c(=O)c(C(=O)O)cn4c3c2OCN4C)CC1 [Marbofloxacin],1.19 ± 0.59
6,CNC(=O)c1nn(C)c2c1C(C)(C)Cc1cnc(Nc3ccc(N4CCN(C)CC4)cc3)nc1-2,0.352 ± 0.06
7,C=C1C(=O)O[C@H]2[C@H]1CC/C(C)=C/CC[C@@]1(C)O[C@@H]21 [(-)-Parthenolide],0.606 ± 0.018
8,COc1cc2ncnc(-n3nc(-c4ccccn4)nc3N)c2cc1OC,0.973 ± 0.34
9,N=C(NOCC(O)CN1CCCCC1)c1cccnc1 (stereo unspecified),0.805 ± 0.12
10,CC(C(=O)Nc1cccc(/N=C/c2c(O)ccc3ccccc23)c1)c1ccccc1 (stereo unspecified) [Salermide],0.987 ± 0.56
11,CCc1c(Cl)c(O)c(Cl)c(O)c1C(=O)O[C@H]1[C@H](O)[C@H](OC)[C@H](OC/C2=C\C=C\C[C@H](O)/C(C)=C/[C@H](CC)[C@@H](O[C@@H]3OC(C)(C)[C@@H](OC(=O)C(C)C)[C@H](O)[C@@H]3O)/C(C)=C/C(C)=C/C[C@@H]([C@@H](C)O)OC2=O)O[C@@H]1C [Fidaxomicin],2.81 ± 0.44
